system: Pseudomonas aeruginosa PA14 dppA1-A5 penta mutant + pBBR5.DppA1 (PA14_58350); assay: respiration area under curve with compound as sole nitrogen source, 24 h (OmniLog AUC (arbitrary units)); higher = more respiration / better utilisation as nitrogen source, active = 2000 or more
Procedure: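 Biolog Phenotype MicroArray plates PM6-PM8: each di/tripeptide is the sole nitrogen source. Tetrazolium reduction was read in the OmniLog for 24 h at 37°C and summarised as area under the respiration curve (arbitrary units). Values below 2000 count as no respiration. Strain is the SBP penta mutant complemented with DppA1 on a plasmid under its native promoter. Lys/His/Cys peptides are excluded.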

SMILES	respiration area under curve
N[C@@H](Cc1ccccc1)C(=O)NCC(=O)O (plate: PM7)	6420 (active)
C[C@H](N)C(=O)N[C@@H](Cc1c[nH]c2ccccc12)C(=O)O (plate: PM6)	3700 (active)
N[C@@H](Cc1ccccc1)C(=O)N1CCC[C@H]1C(=O)O (plate: PM7)	3980 (active)
CC[C@H](C)[C@H](NC(=O)CNC(=O)CN)C(=O)O (plate: PM8)	2430 (active)
CC(C)C[C@H](NC(=O)[C@@H](N)CC(=O)O)C(=O)O (plate: PM6)	984 (inactive)
CC[C@H](C)[C@H](N)C(=O)N[C@@H](C)C(=O)O (plate: PM6)	2520 (active)
NC(=O)CC[C@H](NC(=O)[C@@H](N)CC(=O)O)C(=O)O (plate: PM8)	7700 (active)
C[C@H](N)C(=O)NCC(=O)O (plate: PM6)	6240 (active)

system: Pseudomonas aeruginosa PA14 wild type; assay: as above
Procedure: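 Biolog Phenotype MicroArray plates PM6-PM8: each di/tripeptide is the sole nitrogen source (IF-0 medium with succinate/ferric citrate and dye mix A). Tetrazolium reduction was read in the OmniLog every 15 min for 24 h at 37°C and summarised as area under the respiration curve (arbitrary units). The paper counts values below 2000 as no respiration and above 8000 as solid respiration. Replicate datasets are averaged.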

SMILES	respiration area under curve
CC[C@H](C)[C@H](N)C(=O)N[C@H](C(=O)O)[C@@H](C)CC (plate: PM6)	2030 (active)
N[C@@H](Cc1ccccc1)C(=O)NCC(=O)O (plate: PM7)	7630 (active)
C[C@@H](O)[C@H](N)C(=O)N1CCC[C@H]1C(=O)O (plate: PM7)	13000 (active)
CSCC[C@H](N)C(=O)N[C@@H](Cc1ccc(O)cc1)C(=O)O (plate: PM8)	1560 (inactive)
C[C@H](N)C(=O)N[C@@H](Cc1c[nH]c2ccccc12)C(=O)O (plate: PM6)	4490 (active)
CC(C)[C@H](N)C(=O)N[C@@H](Cc1ccccc1)C(=O)O (plate: PM8)	6560 (active)
NC(N)=NCCC[C@H](N)C(=O)N[C@@H](CO)C(=O)O (plate: PM6)	9350 (active)
N[C@@H](Cc1ccccc1)C(=O)N1CCC[C@H]1C(=O)O (plate: PM7)	11400 (active)
CC(C)C[C@@H](N)C(=O)N[C@H](CC(C)C)C(=O)O (plate: PM8)	0 (inactive)
CC(C)C[C@H](N)C(=O)N1CCC[C@H]1C(=O)O (plate: PM8)	9370 (active)
CC(C)C[C@H](NC(=O)[C@@H](N)C(C)C)C(=O)O (plate: PM7)	9770 (active)
NC(N)=NCCC[C@H](NC(=O)[C@@H](N)CCCN=C(N)N)C(=O)O (plate: PM6)	10100 (active)
CC[C@H](C)[C@H](NC(=O)CNC(=O)CN)C(=O)O (plate: PM8)	10400 (active)
O=C(O)[C@H](Cc1ccccc1)NC(=O)[C@@H]1CCCN1 (plate: PM7)	7250 (active)
CC(C)C[C@H](NC(=O)[C@@H](N)CC(=O)O)C(=O)O (plate: PM6)	2690 (active)
C[C@H](NC(=O)CNC(=O)CN)C(=O)O (plate: PM8)	11300 (active)
CC(C)C[C@H](N)C(=O)N[C@H](CC(C)C)C(=O)O (plate: PM8)	0 (inactive)
CC(C)C(NC(=O)C1CCCN1)C(=O)O (centres undefined) (plate: PM8)	7080 (active)

SMILES	respiration area under curve
CC[C@H](C)[C@H](N)C(=O)N[C@@H](C)C(=O)O (plate: PM6)	5290 (active)
CC(C)C[C@H](NC(=O)[C@@H](N)CC(C)C)C(=O)O (plate: PM6)	3640 (active)
NC(=O)CC[C@H](NC(=O)[C@@H](N)CC(=O)O)C(=O)O (plate: PM8)	9700 (active)
N[C@@H](CO)C(=O)N[C@@H](Cc1ccc(O)cc1)C(=O)O (plate: PM7)	6130 (active)
NC(=O)CC[C@H](NC(=O)[C@@H](N)CCCN=C(N)N)C(=O)O (plate: PM6)	9850 (active)
NCC(=O)N[C@H](CO)C(=O)O (plate: PM8)	641 (inactive)
CC[C@H](C)[C@H](NC(=O)[C@@H](N)CC(C)C)C(=O)O (plate: PM6)	6260 (active)
CC(C)C[C@H](NC(=O)[C@@H]1CCCN1)C(=O)O (plate: PM7)	7810 (active)
NCC(=O)N[C@H](CC(=O)O)C(=O)O (plate: PM8)	0.2 (inactive)
CC(C)C[C@H](NC(=O)[C@@H](N)Cc1c[nH]c2ccccc12)C(=O)O (plate: PM7)	3760 (active)
CC[C@H](C)[C@H](NC(=O)[C@@H](N)Cc1ccc(O)cc1)C(=O)O (plate: PM8)	6790 (active)
CC(C)[C@H](NC(=O)[C@@H](N)Cc1ccccc1)C(=O)O (plate: PM8)	6870 (active)
C[C@H](N)C(=O)NCC(=O)O (plate: PM6)	8070 (active)
NC(N)=NCCC[C@H](N)C(=O)N[C@@H](CC(=O)O)C(=O)O (plate: PM6)	9430 (active)
N[C@@H](Cc1c[nH]c2ccccc12)C(=O)N[C@@H](Cc1c[nH]c2ccccc12)C(=O)O (plate: PM7)	1430 (inactive)
N[C@@H](CC(=O)O)C(=O)N[C@@H](Cc1ccccc1)C(=O)O (plate: PM6)	3070 (active)
CSCC[C@H](N)C(=O)N1CCC[C@H]1C(=O)O (plate: PM7)	8120 (active)
NC(=O)C[C@H](N)C(=O)N[C@@H](CCC(=O)O)C(=O)O (plate: PM6)	5930 (active)

Source: the supplement of paper PMC4206461
